Some test systems named below: SR leukemia; RPMI-8226 leukemia; OVCAR-8 ovarian; OVCAR-5 ovarian; OVCAR-4 ovarian; SK-OV-3 ovarian; IGROV1 ovarian; OVCAR-3 ovarian; HS 578T breast; NCI/ADR-RES ovarian; T-47D breast; BT-549 breast; MDA-MB-435 melanoma; SW-620 colon; MCF7 breast; HCT-116 colon; HCC-2998 colon; KM12 colon.
What all share (assay): NCI-60 one-dose screen, 48 h (100 = growth as untreated, 0 = no growth, -100 = all killed)
Common to all, as to details: 10 µM unless noted

About 83,000 compounds went through this panel and 20% of them were active in at least one assay; those are over-represented in the sample as a whole.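 Compound tested at a single concentration for 48 hours in 96-well plates; a percent growth value below 10 was scored as active.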 A number with no mark means an inactive call. Calls of active or inactive are those of the source.

With `OCc1cccc(-c2ccc3ncc(-c4nc(NC5CC5)ncc4F)n3c2)c1`, the growth in the experiment on SR leukemia was -13.5% (active); in the experiment on RPMI-8226 leukemia, -29.8% (active); in the experiment with OVCAR-8 ovarian, -2.83% (active); with OVCAR-5 ovarian, -9.98% (active); in the experiment with OVCAR-4 ovarian, -1.5% (active); with SK-OV-3 ovarian it was 14%. Moreover, the growth with IGROV1 ovarian was -13.3% (active); with OVCAR-3 ovarian, -1.89% (active); in the experiment on HS 578T breast, -29.8% (active); in the experiment on NCI/ADR-RES ovarian it was -3.01% (active); with T-47D breast, -2.9% (active); in the experiment on BT-549 breast it was -7.54% (active). Further, the growth was -31.7% (active) in the experiment on MDA-MB-435 melanoma; 0.326% (active) in the experiment on SW-620 colon; -19.3% (active) with MCF7 breast; 1.41% (active) in the experiment with HCT-116 colon; -0.971% (active) in the experiment on HCC-2998 colon; -18.8% (active) in the experiment on KM12 colon.
Turning to `COc1ccc(C2c3sc4c(F)cccc4c3Oc3nc[nH]c(=O)c32)cc1` (stereo unspecified), the growth in the experiment with SR leukemia was 75.9%; with RPMI-8226 leukemia, 69.3%; in the experiment on OVCAR-8 ovarian, 89%; with OVCAR-5 ovarian, 83.6%; with OVCAR-4 ovarian, 85.4%; in the experiment on SK-OV-3 ovarian, 97.4%. For the same molecule, the growth was 45.7% in the experiment with IGROV1 ovarian; 88.5% in the experiment on OVCAR-3 ovarian; 83.1% in the experiment on HS 578T breast; 84.4% with NCI/ADR-RES ovarian; 70.5% with T-47D breast; 84.6% with BT-549 breast. The growth was 82.1% in the experiment on MDA-MB-435 melanoma; 89.7% with SW-620 colon; 45.7% in the experiment on MCF7 breast; 79.9% in the experiment on HCT-116 colon; 91.7% in the experiment with HCC-2998 colon; 81.7% with KM12 colon.
Turning to `COc1cccc(/C=C/C(=O)c2cc3c(N)c(C(=O)Nc4ccccc4)sc3nc2C)c1`, the growth in the experiment on SR leukemia is 10.8%; in the experiment on RPMI-8226 leukemia it was -18.7% (active); in the experiment with OVCAR-8 ovarian, 3.31% (active); in the experiment with OVCAR-5 ovarian it was 46.1%; in the experiment on OVCAR-4 ovarian it was 61.5%; with SK-OV-3 ovarian it was 94.6%. The growth with IGROV1 ovarian was 2.44% (active); with OVCAR-3 ovarian, -26.5% (active); in the experiment on HS 578T breast, 24.6%; in the experiment on NCI/ADR-RES ovarian it was -10.5% (active); in the experiment with T-47D breast, 33%; with BT-549 breast, 30.3%. For the same molecule, the growth in the experiment on MDA-MB-435 melanoma was -6.91% (active); with SW-620 colon it was 0.132% (active); with MCF7 breast, 7.88% (active); in the experiment with HCT-116 colon, 14.9%; in the experiment on HCC-2998 colon, -37% (active); in the experiment on KM12 colon, 17.6%.
As to `C/C(=N\NC(=O)c1ccccc1O)c1cccc(/C(C)=N/NC(=O)c2ccccc2O)n1`, the growth with SR leukemia is 16.6%; in the experiment with RPMI-8226 leukemia it was 41.4%; in the experiment with OVCAR-8 ovarian, 32.3%; in the experiment with OVCAR-5 ovarian, 78.9%; in the experiment with OVCAR-4 ovarian it was 35.4%; in the experiment on SK-OV-3 ovarian it was 45.6%. For the same molecule, the growth was 61.8% with IGROV1 ovarian; 9.77% (active) in the experiment with OVCAR-3 ovarian; 69.3% with HS 578T breast; 59.1% in the experiment with NCI/ADR-RES ovarian; 41.8% in the experiment with T-47D breast; -2.08% (active) in the experiment with BT-549 breast. For the same molecule, the growth was 40% in the experiment with MDA-MB-435 melanoma; 31.2% in the experiment with SW-620 colon; 44.3% in the experiment on MCF7 breast; 27.1% in the experiment on HCT-116 colon; 18.4% in the experiment on HCC-2998 colon; 22.6% in the experiment with KM12 colon.
Take `O=C(CSc1nc2sc3c(c2c(=O)n1-c1ccccc1)CCCCC3)N/N=C/c1ccc(F)cc1`: the growth in the experiment on SR leukemia was 11.3%; with RPMI-8226 leukemia, 66%; with OVCAR-8 ovarian, -17.9% (active); with OVCAR-5 ovarian, 41.8%; in the experiment on OVCAR-4 ovarian, -47.4% (active); in the experiment with SK-OV-3 ovarian, 73.4%. Moreover, the growth in the experiment on IGROV1 ovarian is 62.1%; in the experiment on OVCAR-3 ovarian, -33.8% (active); in the experiment with HS 578T breast, -13.9% (active); in the experiment with NCI/ADR-RES ovarian, 22.9%; with T-47D breast, 16.9%; in the experiment on BT-549 breast, 48.4%. Besides, the growth is 70% in the experiment with MDA-MB-435 melanoma; 53% with SW-620 colon; 26.8% with MCF7 breast; -26.2% (active) in the experiment on HCT-116 colon; 106% in the experiment on HCC-2998 colon; 42.6% in the experiment with KM12 colon.
On to `CCN1CC(=O)N(/N=C2\C(=O)Nc3ccccc32)C1=S`, for which the growth with SR leukemia is 83.1%; in the experiment on RPMI-8226 leukemia, 96%; with OVCAR-8 ovarian, 95.4%; in the experiment with OVCAR-5 ovarian it was 97.2%; with OVCAR-4 ovarian, 97.2%; in the experiment with SK-OV-3 ovarian it was 78.4%. Further, the growth in the experiment with IGROV1 ovarian was 55.3%; with OVCAR-3 ovarian, 98.1%; in the experiment on HS 578T breast, 83%; in the experiment with NCI/ADR-RES ovarian it was 103%; with T-47D breast it was 73.6%; in the experiment with BT-549 breast, 88.5%. Also, the growth with MDA-MB-435 melanoma was 98.2%; with SW-620 colon, 87%; in the experiment on MCF7 breast, 84.1%; in the experiment with HCT-116 colon it was 94.9%; in the experiment on HCC-2998 colon, 99.4%; in the experiment on KM12 colon, 94.7%.
Turning to `O=C1Nc2ccc(Br)cc2/C1=N/c1n[nH]c(=S)s1`, the growth in the experiment with SR leukemia was 83.5%; in the experiment with RPMI-8226 leukemia, 103%; in the experiment with OVCAR-8 ovarian, 95%; in the experiment on OVCAR-5 ovarian, 110%; with OVCAR-4 ovarian it was 108%; with SK-OV-3 ovarian, 93.2%. The growth in the experiment on IGROV1 ovarian was 105%; in the experiment on OVCAR-3 ovarian, 104%; with HS 578T breast, 93.9%; in the experiment on NCI/ADR-RES ovarian it was 95.7%; in the experiment on T-47D breast, 94.6%; in the experiment on BT-549 breast, 121%. Besides, the growth in the experiment on MDA-MB-435 melanoma was 101%; in the experiment on SW-620 colon it was 97.1%; in the experiment on MCF7 breast, 91.7%; with HCT-116 colon, 103%; in the experiment with HCC-2998 colon, 97.5%; with KM12 colon, 95.5%.

Values taken from PubChem BioAssay (NCI).
